# High-throughput results (PubChem)
# This is a sample that favours compounds with a hit; in the whole collection about 1.2% have one here.
# RGS16-Gao HTS: modulates binding between human RGS16 and Galphao. O15492+P09471. bead-based flow cytometry RGS16-Galphao binding, fluorescence; actives lie on both sides. binding response (% of control), % at 10 µM. actives 0.38% (n = 220,000). AID 1441;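 also: Galphao activated by GDP with aluminum fluoride before binding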
# RGS7-Gao reg: regulators of human RGS7-Galphao interaction | P09471 | Multiplexed bead flow cytometry, RGS7-Galphao binding; actives lie on both sides | binding response (% of control), % at 10 µM | actives 0.35% (n = 220,000); in the data active = binding response below about 49% or above about 150%; inconclusive = no clear call, values can overlap the other calls; inactive = in between;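 also: fluorescent Galphao held in activated GDP-AlF4 state binding bead-coupled RGS7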
# Target sequence (P09471 whole entry, looked up): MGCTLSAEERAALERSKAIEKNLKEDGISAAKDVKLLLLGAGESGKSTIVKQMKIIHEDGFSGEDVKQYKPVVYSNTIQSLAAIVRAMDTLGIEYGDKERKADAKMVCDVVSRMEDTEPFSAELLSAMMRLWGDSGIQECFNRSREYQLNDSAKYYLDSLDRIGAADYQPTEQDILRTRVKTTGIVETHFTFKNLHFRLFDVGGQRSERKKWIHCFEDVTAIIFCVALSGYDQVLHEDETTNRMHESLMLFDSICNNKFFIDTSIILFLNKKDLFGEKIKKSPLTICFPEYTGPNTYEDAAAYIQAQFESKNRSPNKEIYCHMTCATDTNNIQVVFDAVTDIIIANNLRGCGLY
# Avidin fluor: compound fluoresces at 488/530 nm on avidin beads | AID 1775 | actives 0.38% (n = 220,000) | fluorescence (KMESF) at 10 µM | compound fluorescence 488/530 nm, flow cytometry; active compounds read high; in the data active = fluorescence above about 47
# RGS8-Gao: modulates binding of RGS8 to human Galphao | response (percent of control binding), % at 10 µM | multiplexed bead flow cytometry; actives lie on both sides | actives 0.34% (n = 220,000) | AID 1423 | P09471; in the data active = response below about 60% or above about 140%; inactive = in between;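 also: Galphao activated as the GDP aluminium fluoride complex binding bead-coupled RGS8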
# RGS4-Gao reg: human RGS4-Galphao interaction regulation. AID 1415. binding response (% of control), % at 10 µM. actives 0.33% (n = 220,000). P09471. Multiplexed bead flow cytometry, RGS4-Galphao binding; actives lie on both sides; in the data active = binding response below about 49% or above about 150%; inactive = in between;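 also: fluorescent Galphao activated with aluminum fluoride binding bead-coupled RGS4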
# GSH fluor: compound fluoresces at 488/530 nm on GSH beads. GSH beads flow cytometry, compound fluorescence 488/530 nm; active compounds read high. fluorescence (KMESF) at 10 µM. actives 0.25% (n = 190,000). AID 1776; in the data active = fluorescence above about 89;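 also: glutathione beads carrying GST-tagged Bcl family fusion proteins plus one bare bead set; values are compound well signal with DMSO vehicle wells as background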
# RGS4-Gao HTS: modulates binding between human RGS4 and Galphao; actives 99% (n = 1,600); shares compounds with RGS16-Gao HTS; RGS4–Galpha-o binding response, % at 10 µM; multiplexed bead flow cytometry, RGS–Galpha-o binding;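 also: fluorescently labeled Galpha-o bound to GDP with aluminium fluoride binding biotinylated RGS beads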
# Biotin-avidin: interferes with biotinylated probe binding to avidin beads; shares compounds with RGS16-Gao HTS; streptavidin beads, fluorescein-biotin binding, flow cytometry; inhibition, % at 10 µM; 1,700 tested, under 10 active; AID 1783;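 active = inhibition above 50%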;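 also: median green fluorescence of gated singlet beads compared with DMSO control wells; 0% = DMSO wells and 100% = complete loss of bead fluorescence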
# RGS8-Gao confirm: confirmation of regulators of human RGS8-Galphao interaction. shares compounds with RGS16-Gao HTS. bead-based flow cytometry RGS8-Galphao binding, fluorescence; actives lie on both sides. binding response (% of control), % at 10 µM. actives 3% (n = 1,700); in the data active = binding response below about 72% or above about 130%; inactive = in between;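 also: Galphao activated as GDP AlF4 complex before binding bead RGS8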
# RGS7-Gao single: confirmation of regulators of human RGS7-Galphao interaction; actives 7.8% (n = 1,700); shares compounds with RGS16-Gao HTS; response (percent of control binding), % at 10 µM; bead-based flow cytometry RGS7-Galphao binding; actives lie on both sides; AID 1837; in the data active = response below about 75% or above about 130%; inactive = in between;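 also: fluorescent Galphao activated with GDP and aluminum fluoride binding bead-coupled RGS7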
# RGS16-Gao conf: RGS16-Galphao interaction regulation, single point confirmation | response (% of control binding), % at 10 µM | actives 4% (n = 1,700) | AID 1838 | shares compounds with RGS16-Gao HTS | bead-based flow cytometry, RGS16-Galphao binding; actives lie on both sides; in the data active = response below about 74% or above about 130%; inactive = in between;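 also: Galphao activated as the GDP aluminium fluoride complex binding bead-coupled RGS16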
# RGS4-Gao confirm: RGS4-Galphao interaction regulation, single point confirmation | shares compounds with RGS16-Gao HTS | binding response (% of control), % at 10 µM | AID 1840 | RGS4-Galphao binding, multiplexed bead flow cytometry; actives lie on both sides | actives 4% (n = 1,700); in the data active = binding response below about 74% or above about 130%; inactive = in between
# RGS19-Gao conf: RGS19-Galphao interaction regulation, single point confirmation. shares compounds with RGS16-Gao HTS. bead-based flow cytometry RGS19-Galphao binding; actives lie on both sides. response (percent of control binding), % at 10 µM. actives 5% (n = 1,700); in the data active = response below about 50% or above about 160%; inactive = in between;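 also: 100% = no compound control and 0% = blank background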
# Target sequence (P09471 whole entry, looked up): as above
# Target sequence (P49795 whole entry, looked up): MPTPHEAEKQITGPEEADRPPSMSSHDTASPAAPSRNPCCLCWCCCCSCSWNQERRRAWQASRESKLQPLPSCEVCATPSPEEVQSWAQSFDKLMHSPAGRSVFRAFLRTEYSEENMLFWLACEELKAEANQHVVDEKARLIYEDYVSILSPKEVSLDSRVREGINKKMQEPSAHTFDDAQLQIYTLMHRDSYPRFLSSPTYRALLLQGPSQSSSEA
# Starred values were filed as active, the others as inactive; ? = inconclusive; nt = no result shown; [ ] = remark or other dose. Unless noted, no rule for the calls is given here.
SMILES,RGS16-Gao HTS,RGS7-Gao reg,Avidin fluor,RGS8-Gao,RGS4-Gao reg,GSH fluor,RGS4-Gao HTS,Biotin-avidin,RGS8-Gao confirm,RGS7-Gao single,RGS16-Gao conf,RGS4-Gao confirm,RGS19-Gao conf
COc1ccccc1N1CCN(S(=O)(=O)CC23CCC(CC2=O)C3(C)C)CC1 (stereo not drawn),14*,17*,0,15*,23*,30,nt,0,99,101,98,96,70
Cc1ccccc1NC(=O)COC(=O)c1cc(=O)c2ccccc2o1,35,37*,9,48*,41*,15,nt,0,104,101,106,103,108
Cc1sc2ncnc(Sc3nnc4sc5ccccc5n34)c2c1C,292*[activator],129,16,111,208*[activator],8,nt,-1,99,98,104,98,92
COc1ccc(C2=[N+](C)CCn3cccc32)c(OC)c1,205*[activator],142,16,124,160*[activator],10,nt,0,109,119,117,115,111
O=[N+]([O-])c1ccc(Sc2cccc[n+]2[O-])c2nonc12,3.0*,?,4,36*,84,nt,84*,-2,52*,81,26*,77,21*
COC(=O)CC1C(=O)NCCN1C(=O)CSc1nc2cc(Cl)ccc2o1 (stereo not drawn),100,?,9,99,99,13,nt,nt,nt,nt,nt,nt,nt
COc1ccc(OCC(=O)Nc2ccccc2OC)cc1,422,111,5,153*[activator],116,5,116*,-1,110,117,110,111,105
COc1ccc(C2C(C(N)=O)=C(C)Nc3nc(-c4ccccc4OC)nn32)cc1OC (stereo not drawn),99,95,25,100,93,15,nt,nt,nt,nt,nt,nt,nt
COc1cc2c3c(c1OC)C1(C=CC(=O)C=C1)CC3N(C(=O)CCC(=O)O)CC2 (stereo not drawn),97,?,7,101,98,nt,nt,nt,nt,nt,nt,nt,nt
O=C(CS(=O)(=O)c1ccccc1)Nc1ccc(S(=O)(=O)Nc2ncccn2)cc1,26,35*,13,32*,35*,9,nt,0,97,91,96,94,90
CCCCn1c(/N=C/c2ccc(N(C)C)cc2)nc2ccccc21,105,104,6,100,98,23,nt,nt,nt,nt,nt,nt,nt
CC(C)c1ccc(NC(=S)N2CCCC(c3ccc(F)cc3)=N2)cc1,105.4,?,3,103.1,108.8,nt,nt,nt,nt,nt,nt,nt,nt
Cc1cc(C(=O)CSc2nc3ccccc3c(=O)[nH]2)c(C)n1C,11*,8.0*,-1,10*,18*,24,nt,0,104,102,104,102,98
CCCCn1c(/N=C/c2ccc3c(c2)OCO3)nc2ccccc21,nt,nt,nt,nt,nt,41,nt,1,101,100,99,99,100
Cc1cc(-c2nnc(CCC(=O)N3CCN(Cc4cccnc4)CC3)o2)c(C)o1,102.1,102.6,12,100.2,101.7,10,nt,nt,nt,nt,nt,nt,nt
COc1cc2c3c(c1OC)C1(C=CC(=O)C=C1)CC3N(C(=O)c1ccccc1)CC2 (stereo not drawn),103,156*[activator],120*,97,105,12,105*,nt,nt,nt,nt,nt,nt
CSC1=NSC2=NC(=O)/C(=C/c3coc4ccccc4c3=O)C(=N)N12,200,174*[activator],94*,92,150,13,150*,nt,nt,nt,nt,nt,nt
COc1ccc(CNC(=O)c2cc3c(s2)CN(Cc2ccccc2)C3)cc1,102,99,9,101,103,21,nt,nt,nt,nt,nt,nt,nt
CNC(=O)C1CC(=O)N(CCCc2ccccc2)C(=Nc2ccccc2)S1 (stereo not drawn),22*,92,3,87,94,47,94*,1,102,101,104,99,120
CSC1=NSC2=NC(=O)/C(=C/c3coc4ccc(O)cc4c3=O)C(=N)N12,97,92,13,96,97,15,nt,nt,nt,nt,nt,nt,nt
CCNc1ncnc2c1cnn2C,98,98,11,103,100,15,nt,nt,nt,nt,nt,nt,nt
Cc1cccc(CSc2nnc(CCNC(=O)OC(C)(C)C)o2)c1,100,?,7,98,103,nt,nt,nt,nt,nt,nt,nt,nt
CCOC(=O)c1c(NC(=O)C2CCCO2)sc(C(N)=O)c1C (stereo not drawn),295*[activator],113,15,133,111,4,111*,-1,100,88,100,93,93
COc1ccc(C(=O)Nc2cnn(Cc3c(F)cccc3Cl)c2)cc1OC,104,?,14,104,106,nt,nt,nt,nt,nt,nt,nt,nt
CC1CC(OCC(O)C[N+]2(C)CCOCC2)CC(C)(C)C1 (stereo not drawn),17*,21*,5,30*,22*,14,nt,0,108,106,109,105,109
Cc1cccc(NC(=O)CCN2CCOCC2)c1,97,97,18,101,101,8,nt,nt,nt,nt,nt,nt,nt
CCc1cc(C=NC2CCCCC2)c(O)s1,-39*,-28*,-5,-0.4*,-60*,11,nt,-2,100,96,99,99,112
CC1(C)COC2(OC1)C(=O)N(CN1CCOCC1)c1ccccc12,128,252*[activator],124*,106,128,22,128*,0,99,96,99,101,90
Cc1ccccc1SCCNC(=O)c1ccccc1Br,101,93,9,98,97,15,nt,nt,nt,nt,nt,nt,nt
